In PubChem BioAssay AID1159580 (chemical genetic matrix, 2015):
Values joined by “and” are separate entries in the source; they are usually repeats but may differ in a detail not shown here. Identical values can stand only once. Screen size: about 5,500 compounds; about 2,000 (36%) were called active. Not shown: some 18% with an inconclusive outcome. Cut-off read from the data, not from the text of the source: active = normalized growth mostly below about 0.91 (no sharp cut-off); inconclusive = no clear call, values can overlap the other calls; inactive = mostly above about 0.92. This is one part of the list.

Assay: chemical genetic growth profiling, strain panel (AID 1159580);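 note: tested at 20 µM; growth read once vehicle control cultures reached saturation at 30 °C; 1 = growth at the plate median or of vehicle wells; lower values mean less growth of the strain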
Details: S. cerevisiae deletion strains, growth OD

Measured: normalized growth

NC(=NCCCCCCN=C(N)N=C(N)Nc1ccc(Cl)cc1)N=C(N)Nc1ccc(Cl)cc1
active: locus YAL013W, strain DEP1, hits give low values 0.056 | locus YAL021C, strain ccr4, hits give low values 0.0662 | locus YAL026C, strain drs2, hits give low values 0.0626 | locus YAL030W, strain snc1, hits give low values 0.0546 | locus YBL061C, strain skt5, hits give low values 0.058 | locus YBR009C, strain hhf1, hits give low values 0.0582 | locus YBR021W, strain FUR4, hits give low values 0.0878 | locus YBR023C, strain chs3, hits give low values 0.0607 | locus YBR171W, strain sec66, hits give low values 0.0764 | locus YBR229C, strain ROT2, hits give low values 0.0485 | locus YBR231C, strain swc5, hits give low values 0.0617 | locus YBR279W, strain paf1, hits give low values 0.057 | locus YCL011C, strain gbp2, hits give low values 0.0584 | locus YCL016C, strain dcc1, hits give low values 0.0623 | locus YCL029C, strain bik1, hits give low values 0.0646 | locus YCL061C, strain MRC1, hits give low values 0.064 | locus YCL069W, strain vba3, hits give low values 0.0598 | locus YCR088W, strain abp1, hits give low values 0.0598 | locus YDL005C, strain med2, hits give low values 0.0712 | locus YDL035C, strain GPR1, hits give low values 0.0531 | locus YDL040C, strain nat1, hits give low values 0.0593 | locus YDL074C, strain BRE1, hits give low values 0.0847 | locus YDL101C, strain DUN1, hits give low values 0.0564 | locus YDL134C, strain PPH21, hits give low values 0.049 | locus YDL185W, strain tfp1, hits give low values 0.0606 | locus YDL192W, strain arf1, hits give low values 0.0624 | locus YDR001C, strain nth1, hits give low values 0.0588 | locus YDR069C, strain doa4, hits give low values 0.0603 | locus YDR101C, strain arx1, hits give low values 0.0584 | locus YDR137W, strain rgp1, hits give low values 0.0872 | locus YDR150W, strain NUM1, hits give low values 0.0563 | locus YDR159W, strain sac3, hits give low values 0.0896 | locus YDR162C, strain NBP2, hits give low values 0.0503 | locus YDR195W, strain ref2 0.121 | locus YDR297W, strain sur2, hits give low values 0.0547 | locus YDR318W, strain mcm21, hits give low values 0.0658 | locus YDR334W, strain swr1, hits give low values 0.0626 | locus YDR335W, strain msn5, hits give low values 0.0581 | locus YDR388W, hits give low values 0.0574 | locus YDR392W, strain spt3, hits give low values 0.0798 | locus YDR502C, strain sam2, hits give low values 0.0629 | locus YEL003W, strain gim4, hits give low values 0.0531 | locus YEL037C, strain rad23, hits give low values 0.0554 | locus YEL061C, strain CIN8 (second series), hits give low values 0.0594 | locus YEL061C, strain CIN8, hits give low values 0.0488 | locus YER015W, strain faa2, hits give low values 0.0825 | locus YER016W, strain bim1, hits give low values 0.058 | locus YER110C, hits give low values 0.0744 | locus YER111C, strain swi4, hits give low values 0.0705 | locus YER155C, strain BEM2 (second series), hits give low values 0.087 | locus YER155C, strain BEM2, hits give low values 0.0622 | locus YER167W, strain BCK2, hits give low values 0.0527 | locus YFR010W, strain ubp6, hits give low values 0.0674 | locus YGL078C, strain dbp3, hits give low values 0.65 | locus YGL086W, strain mad1, hits give low values 0.0564 | locus YGL167C, strain pmr1, hits give low values 0.0727 | locus YGL173C, strain kem1, hits give low values 0.0668 | locus YGL227W, strain vid30, hits give low values 0.0612 | locus YGL240W, strain doc1, hits give low values 0.0747 | locus YGL248W, strain PDE1, hits give low values 0.0464 | locus YGL253W, strain hxk2, hits give low values 0.0538 | locus YGR078C, strain PAC10, hits give low values 0.0508 | locus YGR135W, strain pre9, hits give low values 0.0694 | locus YGR229C, strain SMI1, hits give low values 0.0582 | locus YGR252W, strain gcn5, hits give low values 0.146 | locus YHR013C, strain ard1, hits give low values 0.103 | locus YHR027C, strain rpn1, hits give low values 0.058 | locus YHR030C, strain SLT2, hits give low values 0.051 and 0.102 | locus YHR079C, strain IRE1 (second series), hits give low values 0.0602 | locus YHR079C, strain IRE1, hits give low values 0.112 | locus YHR094C, strain hxt1, hits give low values 0.0587 | locus YHR129C, strain ARP1, hits give low values 0.0541 | locus YHR142W, strain chs7, hits give low values 0.0756 | locus YHR200W, strain rpn10, hits give low values 0.0614 | locus YIL066C, strain RNR3, hits give low values 0.0507 | locus YIL073C, strain SPO22, hits give low values 0.128 | locus YIL125W, strain kgd1, hits give low values 0.898 | locus YIR030C, strain dcg1, hits give low values 0.0593 | locus YJL092W, strain hpr5, hits give low values 0.0573 | locus YJL095W, strain BCK1 (second series), hits give low values 0.0565 | locus YJL095W, strain BCK1, hits give low values 0.0587 and 0.0988 | locus YJL115W, strain asf1, hits give low values 0.0702 | locus YJL129C, strain trk1, hits give low values 0.0784 | locus YJL134W, strain LCB3, hits give low values 0.0499 | locus YJL154C, strain vps35, hits give low values 0.0596 | locus YJL164C, strain tpk1, hits give low values 0.0644 | locus YJL166W, strain qcr8, hits give low values 0.0585 | locus YJL168C, strain set2, hits give low values 0.059 | locus YJL187C, strain SWE1 (second series), hits give low values 0.0495 | locus YJR043C, strain POL32, hits give low values 0.0601 | locus YJR066W, strain TOR1, hits give low values 0.00766
